The nature of assay [1]: antimalarial activity against Dd2 strain (AID 2302;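 active = growth inhibition above 50% at the single 2 µM test dose, taken to imply half-maximal potency below 2 µM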;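 note: 0% = DMSO untreated growth and 100% = chloroquine plus artemisinin killed control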). The note with it: P. falciparum Dd2 in RBCs, LDH growth readout, 72 h; at 2 µM; stronger effect = higher value.
Assay [2] in a line: human hepatoma cell viability loss – ATP luminescence, cytotoxicity control for P. falciparum antimalarial project, primary screen (AID 2303;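 active = inhibition above 50%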;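 note: 0% = DMSO wells and 100% = digitonin-killed cells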). The note with it: HepG2 viability, 24-48 h, at 10 µM, stronger effect = higher value.
Assay [3] has as its target L-lactate dehydrogenase (Plasmodium falciparum (isolate CDC / Honduras)) (UniProt Q27743). Kind of assay: PfLDH activity inhibition – cell lysate, 3D7 strain, counter-screen for P. falciparum growth inhibition project (AID 2304).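 Note: 0% = vehicle and 100% = reference inhibitor.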 The note with it: P. falciparum 3D7 crude extract, LDH APAD/NBT absorbance; at 2 µM; stronger effect = higher value.
The nature of assay [4]: inhibition of 3D7 malaria parasite growth – strain 3D7 (AID 2306).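 Note: 0% = DMSO wells and 100% = chloroquine plus artemisinin control wells.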 To be noted: P. falciparum 3D7 erythrocytic growth, LDH absorbance, 72 h; at 2 µM; stronger effect = higher value.
The target of assay [5] is Calcium-dependent protein kinase 1 (Plasmodium falciparum (isolate 3D7)) (UniProt P62344). Description: PfCDPK1 kinase inhibitors, biochemical, TCAMS library (AID 1159585; cut-off not given, nearly all actives have IC50 up to about 0.98 µM;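 note: inhibitors leave more ATP so luminescence rises with inhibition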). To be noted: recombinant PfCDPK1, Kinase-Glo ATP depletion luminescence. A general note: Kinase-Glo measures the ATP left after a reaction by luminescence.
Calcium-dependent protein kinase 1 (Plasmodium falciparum (isolate 3D7)), sequence (P62344 whole entry, looked up): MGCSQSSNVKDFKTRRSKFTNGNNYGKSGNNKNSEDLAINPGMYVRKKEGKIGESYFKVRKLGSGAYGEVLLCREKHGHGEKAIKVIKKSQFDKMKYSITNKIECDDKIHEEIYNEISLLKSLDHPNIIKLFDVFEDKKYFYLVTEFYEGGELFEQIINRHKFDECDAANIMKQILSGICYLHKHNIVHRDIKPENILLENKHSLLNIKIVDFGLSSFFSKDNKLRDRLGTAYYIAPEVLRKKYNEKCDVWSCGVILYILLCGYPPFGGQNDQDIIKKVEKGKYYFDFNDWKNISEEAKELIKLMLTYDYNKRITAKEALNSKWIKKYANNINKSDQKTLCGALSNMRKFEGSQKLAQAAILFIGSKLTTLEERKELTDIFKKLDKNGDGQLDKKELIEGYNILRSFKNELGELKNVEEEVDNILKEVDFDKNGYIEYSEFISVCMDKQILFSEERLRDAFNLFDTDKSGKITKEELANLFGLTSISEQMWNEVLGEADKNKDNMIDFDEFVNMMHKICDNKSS
Assay [6] deals with Plasmodium falciparum protein kinase 6 (PK6, PF3D7_1337100) (UniProt Q8IDW1). Description: PfPK6 kinase inhibitors, biochemical, TCAMS library (AID 1159586). The note with it: recombinant PfPK6, Kinase-Glo ATP depletion luminescence.
Plasmodium falciparum protein kinase 6 (PK6, PF3D7_1337100), sequence (Q8IDW1 1-305): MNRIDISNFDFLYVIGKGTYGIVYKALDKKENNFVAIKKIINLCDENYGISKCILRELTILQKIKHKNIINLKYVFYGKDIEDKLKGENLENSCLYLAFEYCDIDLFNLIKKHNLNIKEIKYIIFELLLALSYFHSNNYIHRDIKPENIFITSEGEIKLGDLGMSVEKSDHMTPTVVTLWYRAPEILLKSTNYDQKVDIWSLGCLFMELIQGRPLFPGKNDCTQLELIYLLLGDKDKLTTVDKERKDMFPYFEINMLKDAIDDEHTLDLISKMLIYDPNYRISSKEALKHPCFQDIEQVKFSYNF
The target of assay [7] is Protein kinase 7 (PK7), Plasmodium falciparum 3D7 (PF3D7_0213400) (UniProt Q7YTF7). Kind of assay: inhibition of Plasmodium PK7 catalytic activity – biochemical, TCAMS antimalarial set, Kinase-Glo luminescence (AID 1159587). The note with it: recombinant PfPK7, Kinase-Glo ATP depletion luminescence.
Protein kinase 7 (PK7), Plasmodium falciparum 3D7 (PF3D7_0213400), sequence (Q7YTF7 1-343): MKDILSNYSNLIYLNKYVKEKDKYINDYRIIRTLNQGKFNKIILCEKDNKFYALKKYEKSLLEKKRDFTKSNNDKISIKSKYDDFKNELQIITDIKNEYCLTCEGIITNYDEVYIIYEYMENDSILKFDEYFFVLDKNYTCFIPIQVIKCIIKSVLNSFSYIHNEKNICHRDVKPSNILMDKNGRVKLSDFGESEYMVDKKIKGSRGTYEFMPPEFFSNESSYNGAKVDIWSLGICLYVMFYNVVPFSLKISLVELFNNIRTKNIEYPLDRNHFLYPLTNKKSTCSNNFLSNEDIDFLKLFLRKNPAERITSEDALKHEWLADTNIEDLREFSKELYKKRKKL
The target in assay [8] is Calcium-dependent protein kinase 4 (Plasmodium falciparum (isolate 3D7)) (UniProt Q8IBS5). Kind of assay: PfCDPK4 kinase inhibitors, biochemical, TCAMS library (AID 1159588; cut-off not given, nearly all actives have IC50 up to about 0.91 µM). The note with it: recombinant PfCDPK4, Kinase-Glo ATP depletion luminescence.
Calcium-dependent protein kinase 4 (Plasmodium falciparum (isolate 3D7)), sequence (Q8IBS5 whole entry, looked up): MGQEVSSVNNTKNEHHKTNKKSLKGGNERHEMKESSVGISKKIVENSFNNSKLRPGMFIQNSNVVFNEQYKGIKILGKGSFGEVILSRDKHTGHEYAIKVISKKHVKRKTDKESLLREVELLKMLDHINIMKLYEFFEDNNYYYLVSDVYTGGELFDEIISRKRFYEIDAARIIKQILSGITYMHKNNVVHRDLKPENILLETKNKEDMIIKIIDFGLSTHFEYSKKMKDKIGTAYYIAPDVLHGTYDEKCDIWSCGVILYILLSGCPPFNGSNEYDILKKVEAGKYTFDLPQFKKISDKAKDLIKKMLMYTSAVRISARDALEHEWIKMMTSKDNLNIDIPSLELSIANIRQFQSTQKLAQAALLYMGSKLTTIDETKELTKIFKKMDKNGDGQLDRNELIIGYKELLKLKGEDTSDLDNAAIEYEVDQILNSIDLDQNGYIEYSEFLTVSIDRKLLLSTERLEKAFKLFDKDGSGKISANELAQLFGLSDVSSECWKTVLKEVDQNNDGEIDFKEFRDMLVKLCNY

Values without a mark were called inactive. For some of these results: Results with a measured potency or affinity are listed apart. Active and inactive are the calls of the source. Unless noted, the rule behind the calls is not given here.

L-lactate dehydrogenase (Plasmodium falciparum (isolate CDC / Honduras)), sequence (Q27743 whole entry, looked up): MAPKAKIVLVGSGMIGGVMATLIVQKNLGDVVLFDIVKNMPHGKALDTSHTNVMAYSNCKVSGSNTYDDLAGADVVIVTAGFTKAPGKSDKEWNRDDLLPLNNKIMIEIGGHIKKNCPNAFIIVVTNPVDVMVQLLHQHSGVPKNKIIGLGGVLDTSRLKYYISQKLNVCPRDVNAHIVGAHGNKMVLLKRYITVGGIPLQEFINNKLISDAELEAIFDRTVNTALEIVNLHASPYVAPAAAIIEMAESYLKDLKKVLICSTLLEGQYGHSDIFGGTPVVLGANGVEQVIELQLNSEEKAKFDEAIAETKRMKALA

Broadly, the inhibition is the relative decrease from the control value, in per cent. As to `COc1ccc(-c2nonc2NC(=O)c2cccc(C)c2)cc1OC`, the growth inhibition in assay [1] was 8%; in assay [4], 97% (active). For the same compound, the inhibition is 24% in assay [2] and -1% in assay [3]. The result in assay [5], in assay [6], in assay [7] and in assay [8] was inactive.

As for `c1ccc(CCNCc2cccc(-c3ccc(CNc4ccc5ncccc5c4)cc3)c2)cc1`, the growth inhibition was 27% in assay [1] and 93% (active) in assay [4]. Further, the inhibition is 43% in assay [2] and -2% in assay [3]. Further, the result in assay [5], in assay [6], in assay [7] and in assay [8] was inactive.

`O=C(NCc1ccc(F)cc1)Nc1cccc(-c2ccc(-c3nc4ccccc4[nH]3)cc2)c1`: the growth inhibition is 49% in assay [1] and 101% (active) in assay [4]. Also, the inhibition was 45% in assay [2] and 2% in assay [3]. Moreover, the outcome in assay [5], in assay [6], in assay [7] and in assay [8] was inactive.

On to `CCOC(=O)C1=C(C)N=c2sc(=Cc3cc(Cl)ccc3O)c(=O)n2C1c1cc(OC)c(OC)cc1Br` (stereo not given), for which the growth inhibition was 76% (active) in assay [1] and 97% (active) in assay [4]. Besides, the inhibition in assay [2] was 6%; in assay [3] it was -2%. For the same compound, the outcome in assay [5], in assay [6], in assay [7] and in assay [8] was inactive.

Consider `O=C(NCCCCN1CCC(c2ccc3c(c2OCCCO)CCCC3)CC1)c1ccc(-c2ccc(C(F)(F)F)cc2)cc1`, for which the growth inhibition in assay [1] was 53% (active); in assay [4], 83% (active). In addition, the inhibition in assay [2] was 98% (active); in assay [3] it was 1%. Further, the result in assay [5], in assay [6], in assay [7] and in assay [8] was inactive.

In the case of `CC(=O)Nc1ncc(C(=O)Nc2cccc(-c3ccc(-c4nc5ccc(C(F)(F)F)cc5[nH]4)cc3)c2)s1`, the growth inhibition was 94% (active) in assay [1] and 101% (active) in assay [4]. For the same compound, the inhibition in assay [2] is 83% (active); in assay [3], -4%. The outcome in assay [5], in assay [6], in assay [7] and in assay [8] was inactive.

As to `Cc1cnc(Nc2cccnc2)nc1Nc1ccccc1C(=O)NC(C)C`, the growth inhibition in assay [1] was 26%; in assay [4], 85% (active). Also, the values for the inhibition in assay [2] and in assay [3] were 9% and 0%, respectively. The outcome in assay [5], in assay [6], in assay [7] and in assay [8] was inactive.

Consider `CC(=O)Nc1ccc(CN2CCC(NC(=O)c3ccc(-c4cccc(OC(C)C)c4)s3)CC2)cc1`, for which the growth inhibition in assay [1] was 13%; in assay [4] it was 89% (active). In addition, the inhibition in assay [2] was 14%; in assay [3] it was -5%. For the same compound, the result in assay [5], in assay [6], in assay [7] and in assay [8] was inactive.

Regarding `COc1ccc(Oc2ccc(-c3c(C)[nH]c(C)cc3=O)cc2)cc1`, the growth inhibition in assay [1] is 88% (active); in assay [4], 93% (active). In addition, the inhibition in assay [2] was -12%; in assay [3] it was -3%. Also, the result in assay [5], in assay [6], in assay [7] and in assay [8] was inactive.

Take `C#CCCOc1ccc2ccccc2c1CNCCCCCCNCc1c(OCCC#C)ccc2ccccc12`: the growth inhibition in assay [1] was 65% (active); in assay [4], 100% (active). For the same compound, the inhibition is 100% (active) in assay [2] and 2% in assay [3]. The result in assay [5], in assay [6], in assay [7] and in assay [8] was inactive.

Regarding `O=S(=O)(c1ccc(Cl)cc1Cl)N1CCCCC(c2ccc(C(F)(F)F)cc2)=N1`, the growth inhibition in assay [1] was 99% (active); in assay [4], 100% (active). Besides, the figures for the inhibition in assay [2] and in assay [3] were 10% and 4%, respectively. Besides, the result in assay [5], in assay [6], in assay [7] and in assay [8] was inactive.

Turning to `CN(C)CCOc1ccc2c(=O)cc(CCc3cccc(F)c3F)n(CC(=O)N(C)Cc3ccc(-c4ccc(C(F)(F)F)cc4)cc3)c2c1`, the growth inhibition in assay [1] was 60% (active); in assay [4], 90% (active). In addition, the inhibition in assay [2] is 33%; in assay [3], 2%. Besides, the outcome in assay [5], in assay [6], in assay [7] and in assay [8] was inactive.

With `COc1ccc2nccc([C@@H](O)CN3CCC(NCCOc4c(C)cccc4F)CC3)c2c1`, the growth inhibition in assay [1] was 95% (active); in assay [4], 100% (active). The inhibition is 4% in assay [2] and -5% in assay [3]. In addition, the result in assay [5], in assay [6], in assay [7] and in assay [8] was inactive.

Take `O=S(=O)(c1csc2ccccc12)N(CCC(O)(C(F)(F)F)C(F)(F)F)Cc1cccc(O)c1`: the figures for the growth inhibition in assay [1] and in assay [4] were 100% (active) and 101% (active), respectively. Also, the inhibition in assay [2] is -11%; in assay [3] it was 7%. In addition, the result in assay [5], in assay [6], in assay [7] and in assay [8] was inactive.

For `Cc1cccc2[nH]c(-c3cccc(-c4ccc(NC(=O)c5cnccc5C(F)(F)F)cc4)c3)nc12`, the values for the growth inhibition in assay [1] and in assay [4] were 37% and 100% (active), respectively. The inhibition in assay [2] is 60% (active); in assay [3], -3%. Also, the result in assay [5], in assay [6], in assay [7] and in assay [8] was inactive.

In the case of `CCOc1c(CNCCCCCCNCc2ccc3ccccc3c2OCC)ccc2ccccc12`, the growth inhibition in assay [1] was 78% (active); in assay [4], 99% (active). In addition, the inhibition in assay [2] is 100% (active); in assay [3], 6%. The result in assay [5], in assay [6], in assay [7] and in assay [8] was inactive.

As for `NC1=NC(c2ccccc2)(c2ccccc2)C(=O)N1CC=Cc1ccccc1`, the growth inhibition is 70% (active) in assay [1] and 98% (active) in assay [4]. Also, the results for the inhibition in assay [2] and in assay [3] were 23% and -3%, respectively. The result in assay [5], in assay [6], in assay [7] and in assay [8] was inactive.

Regarding `Cc1cccc(CNc2nc(C)cc(N[C@@H](Cc3ccccc3)C(=O)NC3CCCC3)n2)c1`, the growth inhibition in assay [1] was 97% (active); in assay [4] it was 100% (active). Besides, the values for the inhibition in assay [2] and in assay [3] were 51% (active) and -3%, respectively. Besides, the result in assay [5], in assay [6], in assay [7] and in assay [8] was inactive.

In the case of `CC(C)COc1ccc(Cl)cc1Cc1nc(-c2nc3ccc(CN4CCCCC4)cc3[nH]2)co1`, the growth inhibition was 70% (active) in assay [1] and 101% (active) in assay [4]. The inhibition in assay [2] was 49%; in assay [3] it was -4%. Besides, the outcome in assay [5], in assay [6], in assay [7] and in assay [8] was inactive.

Regarding `COc1cccc(CN2CCC3(CC2)CN(C(=O)Nc2ccc(Cl)c(Cl)c2)C3)c1`, the figures for the growth inhibition in assay [1] and in assay [4] were 2% and 97% (active), respectively. For the same compound, the inhibition was 29% in assay [2] and 2% in assay [3]. For the same compound, the outcome in assay [5], in assay [6], in assay [7] and in assay [8] was inactive.

These data come from PubChem BioAssay.
